Screening data: PubChem, several laboratories
Shown are actives, neighbours in structure and some others; about 1.3% of the full set was active somewhere.
RAD54 branch – RAD54 (human) branch migration inhibition; Q92698; RAD54 Holliday junction branch migration, FAM/BHQ fluorescence; inhibition, % at 10.4 µM; 360,000 tested, 0.14% active;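 active = mean normalized replicate activity at least 40 and at least half of replicates scoring 40 or more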;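 note: 0% = median of neutral control wells and 100% = median of positive control wells; inhibitors cause a drop in the FAM fluorescence signal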
DNA FID counter – counter-screen for HCV NS3 helicase inhibitors: DNA intercalator displacement; DNA fluorescent intercalator displacement, fluorescence; inhibition, % at 7.9 µM; 290,000 tested, 0.17% active; AID 1845; in the data active = inhibition above about 37%;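 note: 0% = vehicle and 100% = reference compound; higher means more ethidium bromide displaced from hairpin DNA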
beta cell repl – induces beta-cell replication in MIN6 cells; 330,000 tested, 0.29% active; MIN6 cells proliferation, ATPlite luminescence, 48 h; cells starved in 0.2% serum; 100% = growth in 10% serum; proliferation, % at 10 µM;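 active = compounds whose signal lies at least 3.5 SD above the mean of all wells on their plate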;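 note: 0% = DMSO-treated cells in low-serum medium and 100% = 10% serum control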
RAD52 inh – blocks human RAD52 DNA annealing. P43351. recombinant RAD52 DNA annealing, FRET fluorescence. inhibition, % at 18.7 µM. 360,000 tested, 0.46% active;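 active = every replicate showing at least 50% inhibition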
Target sequence (P43351 whole entry, looked up): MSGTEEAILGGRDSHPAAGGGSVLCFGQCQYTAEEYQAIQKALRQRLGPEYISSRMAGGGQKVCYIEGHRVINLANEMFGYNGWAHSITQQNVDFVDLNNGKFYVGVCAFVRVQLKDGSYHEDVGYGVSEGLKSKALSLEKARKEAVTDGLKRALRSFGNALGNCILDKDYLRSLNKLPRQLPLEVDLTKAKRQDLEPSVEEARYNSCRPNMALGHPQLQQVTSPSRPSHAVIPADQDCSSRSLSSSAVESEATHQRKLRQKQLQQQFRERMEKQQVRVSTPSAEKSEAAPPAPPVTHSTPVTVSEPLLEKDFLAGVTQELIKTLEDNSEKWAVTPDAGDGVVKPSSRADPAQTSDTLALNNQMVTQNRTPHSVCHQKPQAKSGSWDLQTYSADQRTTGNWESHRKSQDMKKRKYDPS
PREPL inhibitor – human PREPL enzyme inhibition; Q4J6C6; recombinant PREPL, fluorescence polarization activity-based probe; inhibition, % at 5.96 µM; 320,000 tested, 0.68% active;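 note: 0% = enzyme with DMSO and 100% = wells lacking enzyme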
UBC13 polyUb – human UBC13 polyubiquitination inhibition; P61088; UBC13 polyubiquitin chain formation, TR-FRET; inhibition, % at 20 µM; 330,000 tested, 0.47% active; AID 485273; in the data active = inhibition above about 45%, passing the limit was not always enough
Target sequence (P61088 whole entry, looked up): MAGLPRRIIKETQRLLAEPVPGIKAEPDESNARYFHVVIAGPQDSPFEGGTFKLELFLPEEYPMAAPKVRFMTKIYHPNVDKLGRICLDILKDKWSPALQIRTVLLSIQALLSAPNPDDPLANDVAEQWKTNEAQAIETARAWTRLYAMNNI
PREPL inh cf – human PREPL inhibition, confirmation; shares compounds with PREPL inhibitor; recombinant PREPL, fluorescence polarization activity probe; inhibition, % at 5.96 µM; 2,000 tested, 67% active;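 note: 0% = protein with DMSO and 100% = wells lacking protein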
* = called active by the depositor; · = no result shown. Cut-off read from the data, not from the text of the source, unless noted: active = inhibition above about 43%; inactive = the rest.

SMILES	RAD54 branch	DNA FID counter	beta cell repl	RAD52 inh	PREPL inhibitor	UBC13 polyUb	PREPL inh cf
Cc1cc(OCC(=O)Nc2ccc(S(=O)(=O)N3CCN(C)CC3)cc2)ccc1Cl	19	12	-1	·	6	9	·
Oc1nc(Nc2ccccc2)sc1/C=C1\C=Nc2ccccc21	-15	-3	2	-26	59*	-4	63*
Cc1ccc(NC2=CC(=O)C(=O)c3ccccc32)c(C)c1	-2	·	-8	-4	47*	-172	38
COCc1c(C(=O)OCc2nnc(-c3ccc([N+](=O)[O-])cc3)o2)oc2ccccc12	·	·	0	-3	43*	-5	40
Cc1c(C(=O)N2CCN(c3ccccn3)CC2)sc2ncnc(N3CCN(c4ccccc4)CC3)c12	2	9	-3	·	44*	-14	28
CCOC(=O)C1(CCc2ccccc2)CCN(Cc2cnc(N(C)C)s2)CC1	-5	8	-1	-1	30	1	·
CC(C)NC(=O)/C(=C\c1cccc([N+](=O)[O-])c1)NC(=O)c1ccccc1	5	-2	3	·	0	-2	·
CCc1ccc(OCC(=O)N/N=C2\CC(=O)c3ccccc32)cc1	1	-13	-6	·	54*	-10	-2
CCOC(=O)c1ccccc1OCc1cc(/C=N/NC(=O)c2ccncc2)ccc1OC	-2	-36	2	-8	-29	6	·
COCC(=O)N1CC2(CCN(C(=O)c3ccccn3)CC2)c2c(n(C)c3cc(OC)ccc23)[C@H]1CO	·	·	·	13	·	·	·
CCOc1ccc(CCNC(=O)c2ccc3c(=O)[nH]c4c(C(=O)NC(C)C)sc(=S)n4c3c2)cc1	2	-24	-5	-14	55*	6	79*
COc1ccc(NCC(=O)N/N=C/C=C\c2ccccc2)cc1	0	-13	0	-8	67*	-4	46*
O=C(C[C@@H]1CC[C@@H]2[C@H](COC[C@H](O)CN2S(=O)(=O)c2ccccc2)O1)NCC1CCCCC1	-6	·	·	2	·	·	·
O=C1/C(=N\S(=O)(=O)c2cccs2)C([n+]2ccc(CCCc3ccccc3)cc2)=C([O-])c2ccccc21	4	-22	-4	-13	69*	-90	70*
CC(=O)N1CCN(c2ccc(OC[C@H]3CO[C@](Cn4ccnc4)(c4ccc(Cl)cc4Cl)O3)cc2)CC1	12	-8	-4	-4	61*	3	64*
C[C@@H]1CCCCO[C@H](CN(C)S(C)(=O)=O)[C@H](C)CN([C@@H](C)CO)C(=O)c2cc(N(C)C)ccc2O1	-5	·	·	-34	·	·	·
COc1ccc(C)cc1Nc1n[n+](-c2ccccc2)c(-c2ccc(N(C)C)cc2)s1	-13	-13	-9	-74	61*	33	69*
CC(=O)N1CCN(c2ccc(NCc3ccc(Br)o3)cc2)CC1	3	·	-1	-14	44*	-9	45*
O=C(NC1CCCC1)[C@H]1[C@H](CO)[C@H]2Cn3c(ccc(-c4cccnc4)c3=O)[C@@H]1N2CCc1ccccc1	-22	·	·	-7	·	·	·
NC(=S)NNc1cccc2cccnc12	5	9	-6	29	62*	-20	27
O=[N+]([O-])c1cc(Cl)cc(/C=N/NC(=S)Nc2ccc(S(=O)(=O)N3CCOCC3)cc2)c1O	17	-6	-5	-12	46*	-46	28
O=c1[nH]n2c(=O)c3c([nH]c2c1N=Nc1cccc(C(F)(F)F)c1)CCCC3	3	-9	-3	·	55*	-117	62*
Oc1ccc2c(c1)c1c3n2CCNC3CCC1 (stereo not given)	14	-4	-2	21	-5	-5	·
Cc1cc(C)cc(N(CCC#N)C(=O)COC(=O)CCc2c[nH]c3ccccc23)c1	5	·	0	-9	46*	12	39
CN1CCN(c2nc3c(c(=O)n(C)c(=O)n3C)n2CCSc2nc3ccccc3s2)CC1	5	8	-2	·	45*	-3	34
SMILES	RAD54 branch	DNA FID counter	beta cell repl	RAD52 inh	PREPL inhibitor	UBC13 polyUb	PREPL inh cf
O=C(NCCc1ccccc1)c1ccc2c(=O)[nH]c3c(C(=O)NCC4CCCO4)sc(=S)n3c2c1 (stereo not given)	2	49*	-3	-12	93*	-27	90*
COC(=O)C1CCN(CCCOc2ccc(CN3CCN(c4ccc([N+](=O)[O-])cc4)CC3)cc2)CC1	3	47*	-4	7	52*	1	44*
COc1cccc(N2CCc3c(C)nc4ccc(Cl)cc4c32)c1	19	2	·	-32	·	·	·
Cc1ccc(C)c(N(CC(=O)NC2CCCC2)C(=O)CCC(=O)Nc2nccs2)c1	-7	-44	1	-10	-2	7	·
Cc1ccn2c(-c3csc(NCc4ccccc4)n3)c(C)nc2c1	·	1	-5	·	45*	6	45*
CC1CCN(CCCNC(=O)C2CCCN(c3ncnc4c3nc3n4CCCCC3)C2)CC1 (stereo not given)	-11	1	0	-5	10	12	·
CCSc1ncc(/C=N/Nc2ccccc2)n1C	-9	1	-2	·	19	-2	·
CO/N=C/c1c(C(=O)OC)nn(-c2ccccc2)c1Cl	·	-11	0	-4	6	4	·
Cc1cc[n+](CC(=O)c2ccccc2)c2ccccc12	·	10	1	2	60*	11	21
Cc1ccccc1-c1cnc2c(c1)C(=O)N([C@@H](C)CO)C[C@H](C)[C@@H](CN(C)C(=O)c1ccc(F)cc1)O2	-7	·	·	8	·	·	·
OCC1CCCCN1CCNCc1cn[nH]c1-c1cccc2ccccc12 (stereo not given)	-3	9	-4	42	44*	5	43
Cn1nc(C(F)(F)F)c2cc(NC(=O)OCc3ccc(F)cc3)sc21	-6	-8	-4	·	23	12	·
CC(=O)Nc1cc(OC(=O)c2ccco2)cc(OC(=O)c2ccco2)c1	·	-13	-3	·	50*	-1	37
COc1cc(O)c(C(CC(=O)N2CCN(c3ccccc3)CC2)c2ccc(N(C)C)cc2)c(OC)c1 (stereo not given)	1	·	-5	14	54*	13	48*
COc1ccc(NC(=O)N2CCCCN3[C@H](C2)[C@H](c2ccc(C#Cc4ccccc4)cc2)[C@@H]3CO)cc1	-1	·	·	·	·	·	·
CCC(C)[C@H](NC(=O)NCc1ccc(S(N)(=O)=O)cc1)C(=O)OC (stereo not given in full)	-3	-3	1	5	10	10	·
Cc1cc(C)c2nc(N(CCN(C)C)C(=O)c3ccc4ccccc4c3)sc2c1	-11	23	-8	-18	12	15	·
